Among all 48,000 compounds or so, about 13,000 (27%) showed an effect of 50% or more. The list shows a part of the results.
System: Wolbachia pipientis
Experiment: Anti-Wolbachia Cell-Based Screen
Format: functional
Design: scale not given: in the data most compounds retested in dose-response had high values
Settings: 5 µM

SMILES | Percent Effect
O=C(C1CC(=O)N(c2n[nH]c3cc(Br)ccc23)C1)N1CCSCC1 (centres undefined) | 118.9%
Cc1ccc2c(c1)C(=O)CC1(CCN(Cc3ccccc3)CC1)O2 | 106.6%
CCO[C@H]1CC[C@H]2[C@H]1OCCN2C(=O)COc1ccccc1 | 74.73%
CCc1nnc(CN(C)Cc2cccc(C(=O)Nc3cnn(C)c3)c2)o1 | -6.481%
O=C(O)C(F)(F)F.c1cnc(N2CCO[C@H]3CN(Cc4c[nH]cn4)C[C@H]32)cn1 | 2.338%
COc1cc(N2C[C@@H]3COC[C@]3(C(=O)NCc3ccccn3)C2)ncn1 | -14.4%
Cn1nnc2cc(C(=O)N3CCC(Nc4cccnn4)CC3)ccc21 | 108.7%
O=S(=O)(c1cccnc1)N1C[C@@H]2CC[C@H](C1)N(Cc1ccccn1)C2 | 0.4176%
COc1ccccc1CC(=O)NS(=O)(=O)c1cncc(Br)c1 | 1.416%
COc1ccc(C)cc1CC(=O)NC(CC(=O)O)c1ccc(F)cc1 (centres undefined) | 6.211%
CC(C)c1noc(CCNC(=O)NCC2Cc3ccccc3O2)n1 (centres undefined) | 104.8%
CC1CCN(c2nc(O)cc(C3CC(=O)N(C4CCCCC4)C3)n2)CC1 (centres undefined) | 162.6%
Cc1cc(CCC(=O)N2CCC(O)CC2)ccc1Br | -5.317%
CCN(Cc1cc(=O)n2cc(Br)ccc2n1)C1CC1 | 1.133%
CCOC(=O)Cn1cnc2nc3n(c2c1=O)CCC3 | -20.3%
O=C(NC1CCN(c2nccs2)CC1)c1cccs1 | -6.975%
CCS(=O)(=O)CC(C)NC(=O)N(C)Cc1cc(Cl)cn1C (centres undefined) | -1.914%
Cc1csc2ncn(C(C)Cc3cccnc3)c(=O)c12 (centres undefined) | -2.167%
CC(=O)N1CCN(C(=O)c2c(Cl)c3ccccc3n2C)CC1 | 8.743%
CCC(CC(=O)NS(=O)(=O)C(C)C)c1ccccc1 (centres undefined) | 10.71%
CC(=O)N1CCC2(CC1)CNc1ccc(F)cc12 | -3.15%
CNC(=O)Cc1noc(-c2cc3c(s2)CCC(C)C3)n1 (centres undefined) | -12.44%
Cn1cnnc1C1CCCN(c2nc3ccccc3o2)C1 (centres undefined) | -0.3699%

SMILES | Percent Effect
CCN(Cc1noc(C)n1)C(=O)CCn1c(C)cc2ccccc21 | -6.675%
COC[C@@]12CCO[C@@H]1CCN(C(=O)C1CCSCC1)C2 | -9.781%
CCCN(C(=O)c1csnn1)C1CCCN(Cc2ccccc2)C1 (centres undefined) | 2.292%
Cc1cccc(-c2noc(C)c2C(=O)NC2CCCOC2)c1.O=C(O)CC(O)(CC(=O)O)C(=O)O (centres undefined) | 154%
CCc1cnc(C)nc1NC(CC)c1ncnn1CC (centres undefined) | 9.184%
CC(=O)N1[C@H](Cn2cncn2)C[C@@H]2CN(C(=O)NC3CC3)CC[C@@H]21 | -0.06843%
CC(NC(=O)NCCOc1ccc(Cl)cc1)c1nncn1C (centres undefined) | 7.354%
COc1cccc(-c2cc(NCc3nc(C)cs3)n(C)n2)c1 | -29%
CC(C)c1ncc(CN2C[C@@H](CN3CCC(O)CC3)[C@@H](CO)C2)cn1 | -17.14%
O=C(O)C(F)(F)F.O=C(O)C(F)(F)F.O=C(c1ccncc1)N1CC[C@@H]2CN(C3CCOCC3)CCO[C@@H]2C1 | 103.2%
COCCN(C)C[C@H]1C[C@H](CO)CN(C(=O)c2ccn(C)c(=O)c2)C1 | 59.73%
COc1ccc(CNCc2cn(C)nc2C)cc1 | 122.7%
c1cnn(CC2CN(Cc3csc(C4CCCCC4)n3)CCO2)c1 (centres undefined) | 111.5%
Cc1ccc(N2CCCC(c3[nH]ncc3-c3ccccc3)C2)nn1 (centres undefined) | 25.67%
O=c1c2cccnc2cnn1CC(O)c1ccc(Br)cc1 (centres undefined) | -15.17%
O=C(c1ccsc1)N1CCC(c2nnc(C3CC3)o2)CC1 | 116.7%
Cc1cccc(CN2CC3(CCN(S(=O)(=O)C4CC4)CC3)OCC2=O)n1.O=C(O)C(F)(F)F | 102.5%
Cc1cc(NC(=O)N(Cc2ccc(C#N)cc2)C(C)C)no1 | 2.443%
COc1ccc(C2(NCc3noc(C4CC4)n3)CCOCC2)cc1 | -5.013%
Cc1ccc(C(C(=O)NCCc2nc(C)cc(=O)[nH]2)N(C)C)cc1 (centres undefined) | -13.39%
CC(C)c1nc(C2CCCN2CC(=O)Nc2ccc(Cl)cn2)no1 (centres undefined) | -4.076%
COc1ccc(CN2CCC[C@H]2c2nc(-c3cncnc3N)no2)cc1 | -2.568%
N#Cc1cn(C2CC2)c(=O)n(Cc2noc(-c3ccsc3)n2)c1=O | -8.2%

SMILES | Percent Effect
Cc1cccc(Nc2cc(C3CCCN(CC(N)=O)C3)ccn2)n1.O=CO.O=CO (centres undefined) | 109.2%
CC1c2ncc(Cn3cccn3)n2CCN1S(C)(=O)=O.O=C(O)C(F)(F)F (centres undefined) | 89.72%
COc1ccc(C)cc1NC(=O)Nc1cnc(N2CCN(C)CC2)nc1 | -7.75%
Cc1noc([C@]23COC[C@H]2CN(S(=O)(=O)N(C)C)C3)n1 | -12.17%
Cc1ccc(CNC(=O)Nc2nnc(C)s2)cn1 | 3.385%
CCc1ccccc1NC(=O)N1CCn2cnc(COC)c2C1 | 1.009%
CCn1c2c(ccc1=O)CC(NCc1cnn(C)c1)CC2 (centres undefined) | 111.7%
CN(C)C(=O)N1CCc2c(nnn2C)C1COCc1ccccc1 (centres undefined) | -4.916%
CN(Cc1ccccc1NCc1cccnc1)C(=O)c1cccs1 | 7.108%
CCCn1cc(CN2CCC(c3[nH]ncc3S(C)(=O)=O)C2)cn1 (centres undefined) | 113%
CN(C)C(=O)CNC(=O)c1cc(Br)c2c(c1)OCCO2 | -3.612%
CC(=O)N[C@@H](CC(C)C)C(=O)N1CCC(n2cc(C(C)(C)N)nn2)CC1 | 10.18%
O=C(O)C(F)(F)F.O=C(c1ccccc1)N1C[C@@H]2CCCO[C@@H]2[C@H](N2CCCC2)C1 | 0.7695%
CCN1CCC(c2nnc(CN3CCCC3)n2C2CC2)CC1 | -1.245%
COCCN(Cc1cnn(C)c1)c1nc2c(s1)c(C)nn2C | -9.354%
CC(C)c1noc(CCCC(=O)NCCOc2ccccc2)n1 | -1.504%
COC(=O)N1CCN2C[C@H](CO)[C@@H](c3ccccc3)[C@H]2C1 | 95.68%
CC(C)[C@H]1COC(=O)N1CC(=O)N(C)CCCn1cccn1 | -1.545%
Cc1ccc(N2CCCC(N3CCC(N(C)C)CC3)C2=O)cc1 (centres undefined) | 3.726%
CN(CC1CCCCO1)c1nc(-c2cccnc2)nc2c1CCNC2 (centres undefined) | -24.82%
CN(C)C(=O)CO[C@H]1CN(Cc2ccsc2)[C@@H]2COC[C@H]12.O=C(O)C(F)(F)F | 92.71%
CC(C)NC(=O)C(C(C)C)n1cnc2cc(F)c(F)cc21 (centres undefined) | -2.583%
Cc1ncsc1CN1Cc2cn(C)nc2C(COCC2CC2)C1.O=C(O)C(F)(F)F.O=C(O)C(F)(F)F (centres undefined) | 13.37%
